Screening results deposited in PubChem by National Center for Advancing Translational Sciences (NCATS).
NPSR antagonist: antagonists of human neuropeptide S receptor cAMP signaling; Q6W5P4; CHO-NPSR cells, cAMP TR-FRET, antagonist mode; Potency, µM (top dose mostly 38.3 µM), usual class: inhibitors; 220,000 compounds, 1% hits; AID 1461; further: nearly all actives have a fitted effect of over 50% in size
Target sequence (Q6W5P4 whole entry, looked up): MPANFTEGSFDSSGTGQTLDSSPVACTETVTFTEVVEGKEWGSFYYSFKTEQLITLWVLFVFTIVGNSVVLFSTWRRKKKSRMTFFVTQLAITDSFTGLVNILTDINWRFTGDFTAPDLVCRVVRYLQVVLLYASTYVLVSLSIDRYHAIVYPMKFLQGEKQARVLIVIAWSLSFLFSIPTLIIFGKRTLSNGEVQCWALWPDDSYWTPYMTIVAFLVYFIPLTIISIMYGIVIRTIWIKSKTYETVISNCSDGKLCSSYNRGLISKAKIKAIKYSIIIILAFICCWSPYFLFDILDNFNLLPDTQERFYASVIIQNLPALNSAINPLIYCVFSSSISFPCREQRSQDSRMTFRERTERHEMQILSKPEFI
Tau fluor cs: counter-screen for tau fibril formation inhibitors | tau K18 P301L Alexa594 fluorescence, heparin fibrillization | Potency, µM (top dose mostly 57.7 µM) | 280,000 compounds, 0.93% hits; further: nearly all actives have a fitted effect of over 55% in size
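Human K18 P301L tau (15 uM unlabeled plus 0.24 uM Alexa 594-labeled, final) in 100 mM sodium acetate pH 7 was mixed with compound and 20 uM heparin and incubated 6 hr at 37 C.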
Tau FP inhib: blocks human tau fibril formation measured by polarization; P10636; K18 P301L tau heparin fibrillization, Alexa594 FP, 6 h; Potency, µM (top dose mostly 57.7 µM), hits mostly inhibitors; 280,000 compounds, 0.39% hits; AID 1468; further: nearly all actives have a fitted effect of over 55% in size
Target sequence (P10636 561-689 P618L limits assumed): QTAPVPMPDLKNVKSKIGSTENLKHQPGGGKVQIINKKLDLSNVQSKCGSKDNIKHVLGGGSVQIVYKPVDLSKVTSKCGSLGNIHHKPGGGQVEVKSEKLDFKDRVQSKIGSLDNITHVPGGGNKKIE
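Compound effects on tau fibrillization are measured by Alexa 594 fluorescence polarization (ex 555, em 632 nm). K18 P301L tau is used at 15 uM with 0.24 uM labeled tracer, and 20 uM heparin induces aggregation over 6 hr at 37 C.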
HPGD inh: HPGD (human) dehydrogenase inhibition | P15428 | purified HPGD, NADH fluorescence kinetic, PGE2 substrate | Potency, µM, hits mostly inhibitors | 150,000 compounds, 4.3% hits | AID 894; active means well fitted inhibition curve with a large enough effect, not every such curve was filed as active; inconclusive means small, poorly fitted or top-dose-only effect, or another doubt; inactive means no such curve, though single readings can be large or run the other way
Target sequence (P15428 whole entry, looked up): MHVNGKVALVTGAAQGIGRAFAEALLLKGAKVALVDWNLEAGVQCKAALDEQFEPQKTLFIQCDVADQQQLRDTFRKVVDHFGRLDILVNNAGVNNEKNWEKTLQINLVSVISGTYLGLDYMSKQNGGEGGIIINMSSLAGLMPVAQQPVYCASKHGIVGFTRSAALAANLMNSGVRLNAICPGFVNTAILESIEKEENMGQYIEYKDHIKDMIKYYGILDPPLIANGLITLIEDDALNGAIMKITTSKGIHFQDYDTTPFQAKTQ
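20 nM HPGD preincubated 15 min at room temperature with compound in 50 mM Tris-HCl pH 8, 0.01% Tween 20. Started with 1 mM NAD+ and 30 uM prostaglandin E2; NADH fluorescence (360/450 nm) read 5 times over 30-s intervals, last minus first.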
ALDH1A1 block: ALDH1A1 (human) enzyme inhibition | Purified ALDH1A1, NADH fluorescence, propionaldehyde substrate | 220,000 compounds, 7.3% hits | AID 1030 | Potency, µM (titrated, usually from 75.3 µM), actives largely listed as inhibitors | P00352; active means well fitted inhibition curve with a large enough effect, not every such curve was filed as active; inconclusive means small, poorly fitted or top-dose-only effect, or another doubt; inactive means no such curve, though single readings can be large or run the other way
Tau fibril ThT: blocks human tau fibril formation measured by thioflavin T | recombinant tau K18 P301L (four-repeat tau fragment), heparin-induced fibrillization, ThT fluorescence | Potency, µM (titrated, usually from 57.4 µM), hits mostly inhibitors | 270,000 compounds, 2.1% hits; further: nearly all actives have a fitted effect of over 55% in size
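In this qHTS, human K18 P301L tau is incubated with compound and heparin for 6 hr at 37 C, and Thioflavin T fluorescence then reports fibril load.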
Each line names hits and unclear results; the compound was inactive in the other large screens; [ ] = another dose, or the depositor's remark. This is a sample that favours compounds with a hit; in the whole collection about 9.5% have one here. Unless noted, the call rests on the fitted dose curve; in most records, active means well fitted curve in the direction sought with a large enough effect; inconclusive means small, poorly fitted or top-dose-only effect, or another doubt; inactive means no such curve, though single readings can be large; an effect the other way counts as inactive or inconclusive.

N#Cc1c(N2CCN(c3ccc(F)cc3)CC2)nc(N)c2c(N)nc3c(c12)CC(=O)N3C1CC1	ALDH1A1 block inconclusive (no result: HPGD inh)
CCOC(=O)N1CCN(c2ccc(C(=O)c3ccccc3)cc2F)CC1	NPSR antagonist inconclusive, HPGD inh 28µM, ALDH1A1 block inconclusive, Tau fibril ThT inconclusive
O=C(c1ccco1)N1CCN(C(c2ccc(Cl)cc2)c2nnnn2CC2CCCO2)CC1 (stereo not drawn)	ALDH1A1 block inconclusive
COc1ccc(CNC(=O)CSc2ncc3c(n2)-c2ccc(Cl)cc2N(Cc2ccc(F)cc2)S3(=O)=O)cc1OC	none (no result: NPSR antagonist, HPGD inh, ALDH1A1 block)
O=C(CNc1ccc2ccccc2c1)N/N=C/C=C/c1cccc([N+](=O)[O-])c1	Tau fluor cs 7.1µM[quencher], Tau fibril ThT inconclusive
CC(Oc1ccc(Cl)cc1Cl)c1nc(-c2ccc(NC(=O)c3cccnc3)cc2)no1 (stereo not drawn)	NPSR antagonist inconclusive, Tau fluor cs inconclusive, Tau FP inhib 16µM
CCC1(C(=O)OC)NC(c2ccco2)C2C(=O)N(c3ccc(F)cc3)C(=O)C21 (stereo not drawn)	ALDH1A1 block 17.8µM, Tau fibril ThT inconclusive (no result: HPGD inh)
COc1cnc(-c2ccccn2)nc1Sc1ccccc1	ALDH1A1 block 10µM, Tau fibril ThT inconclusive (no result: HPGD inh)
CC(=O)c1cc(NC(=O)c2ccc(C)cc2)c(=O)oc1C	Tau FP inhib inconclusive, ALDH1A1 block 22µM, Tau fibril ThT 32µM (no result: HPGD inh)
Cc1cccc(N2CCN(C(=O)C3CCN(S(=O)(=O)c4c(C)noc4/C=C/c4ccccc4F)CC3)CC2C)c1 (stereo not drawn)	none (no result: NPSR antagonist, HPGD inh, ALDH1A1 block)
CC(=O)N(Cc1ccc(Br)cc1)c1cccc(C)c1C	ALDH1A1 block inconclusive (no result: HPGD inh)
CC1(C)Cc2nc3sc4c(SCC(=O)O)ncnc4c3cc2CO1	NPSR antagonist inconclusive (no result: HPGD inh, ALDH1A1 block)
CC1CN(S(=O)(=O)c2cccc(C(=O)OCC(=O)Nc3ccc4c(c3)OCO4)c2)CC(C)O1 (stereo not drawn)	ALDH1A1 block 11µM
CCO/C(C)=N/n1c2nc3ccccc3nc2c2c(=O)n(CC(C)C)c(C)nc21	ALDH1A1 block 25.1µM
O=C(CCC(=O)N/N=C/c1ccc(Br)s1)NCc1ccccc1	none
COC(=O)[C@H]1[C@H]2C[C@@H]3c4[nH]c5cc(OC)ccc5c4CCN3C[C@H]2C[C@@H](OC(=O)c2cc(OC)c(OC)c(OC)c2)[C@@H]1OC	NPSR antagonist inconclusive, Tau fluor cs 13µM[quencher], ALDH1A1 block inconclusive, Tau fibril ThT inconclusive
O=c1[nH][nH]c(-c2ccccc2O)c1C(C[N+](=O)[O-])c1ccccc1 (stereo not drawn)	ALDH1A1 block inconclusive
COC(=O)COc1ccc(Oc2nc(NC(C)(C)C)nc(N(C)C)n2)nn1	none (no result: NPSR antagonist, HPGD inh, ALDH1A1 block)
COc1ccc2cnnc(SCC(=O)Nc3ccccc3)c2c1OC	HPGD inh 25µM, ALDH1A1 block inconclusive
Cn1c(-c2ccc(Br)cc2)cnc1NCc1cccnc1	ALDH1A1 block 10µM
O=C(/C=C/N1CCOCC1)c1cc2ccccc2o1	ALDH1A1 block 18µM, Tau fibril ThT inconclusive
COc1cc(O)c2c(=O)c3c(OC)c(O)ccc3oc2c1	Tau fluor cs inconclusive, HPGD inh inconclusive, ALDH1A1 block inconclusive, Tau fibril ThT 12.6µM
O=c1/c(=C\c2cc([N+](=O)[O-])cc([N+](=O)[O-])c2O)sc2nc3ccccc3n12	Tau fluor cs inconclusive, Tau FP inhib inconclusive, ALDH1A1 block 7.9µM, Tau fibril ThT 5µM (no result: HPGD inh)
Cc1cccc(CNc2cc(-c3ccccc3CN(C)C)ncn2)c1	none (no result: NPSR antagonist)
CC12CN3CC(C)(CN(C1)C3c1ccc(Cl)cc1Cl)C2O (stereo not drawn)	Tau fibril ThT inconclusive
CC(C)C1N(C(N)=S)N=CC1(C)C (stereo not drawn)	none (no result: HPGD inh, ALDH1A1 block)
CCOC(=O)c1ccc(CN(Cc2ccc(C)cc2)S(=O)(=O)c2ccc(NC(C)=O)cc2)cc1	Tau fluor cs inconclusive, Tau FP inhib 11µM (no result: NPSR antagonist, HPGD inh, ALDH1A1 block)
Cc1cccc(N/N=C/c2ccc(O)c(O)c2O)c1	Tau fluor cs inconclusive, Tau FP inhib 16µM, Tau fibril ThT 10µM (no result: HPGD inh, ALDH1A1 block)
CC(=O)NCCCOc1ccc([N+](=O)[O-])cc1Cl	none (no result: HPGD inh, ALDH1A1 block)
O=C(NCc1ccccc1)c1ccc(C2SCC(=O)N2Cc2ccccc2)cc1 (stereo not drawn)	NPSR antagonist inconclusive, HPGD inh 10µM
C=Cc1ccccc1C=C	none (no result: NPSR antagonist, Tau fluor cs, Tau FP inhib, Tau fibril ThT)
CCOC(=O)C1=C(CSc2nc3c(cc2C#N)CCC3)OC(N)=C(C#N)C1c1ccccc1 (stereo not drawn)	Tau fluor cs inconclusive, Tau fibril ThT inconclusive
CCC(=O)N1CCc2cc(S(=O)(=O)NC(CC(C)C)C(=O)NCc3ccc(F)cc3)ccc21 (stereo not drawn)	none (no result: NPSR antagonist, HPGD inh, ALDH1A1 block)
COc1ccc(C2=CC(c3cc(OC)c(OC)c(OC)c3)NC(=S)N2)cc1 (stereo not drawn)	none
Cc1nn(CC(=O)OCC(=O)NC(C)c2ccccc2)c(C)c1[N+](=O)[O-] (stereo not drawn)	none (no result: HPGD inh)
Cc1cccc(OC(=O)n2c(=S)oc3cc(Cl)ccc32)c1	ALDH1A1 block 3.5µM
Cc1cc(NS(=O)(=O)c2ccc(NC(=O)/C=C/c3ccc(C)o3)cc2)nc(C)n1	ALDH1A1 block 3.5µM, Tau fibril ThT inconclusive (no result: HPGD inh)
COC(=O)c1ccc2c(=O)[nH]c(CN3c4ccccc4CC3C)nc2c1 (stereo not drawn)	ALDH1A1 block 11µM, Tau fibril ThT inconclusive
Cc1ccc(CN2CCN(C3CCNCC3)C(=O)C2=O)cc1	none (no result: NPSR antagonist, HPGD inh, ALDH1A1 block)
N=C1/C(=C/c2cccs2)C(=O)N=C2SN=C(SCc3ccccc3)N12	Tau fluor cs inconclusive, Tau fibril ThT 17.8µM
c1ccc(Nc2ncncc2-c2ccc3c(c2)OCO3)cc1	none (no result: NPSR antagonist, Tau fluor cs, Tau FP inhib, HPGD inh, Tau fibril ThT)
COc1ccc(CNc2cc(-c3cccnc3)ncn2)c(OC)c1	none (no result: NPSR antagonist, Tau fluor cs, Tau FP inhib, HPGD inh, Tau fibril ThT)
CC1CCCC(NC(=O)COC(=O)Cc2ccc(Br)cc2)C1C (stereo not drawn)	none (no result: HPGD inh)
O=C(COC(=O)Cc1ccc(S(=O)(=O)N2CCOCC2)s1)Nc1ccc2c(c1)OCO2	ALDH1A1 block 20µM
O=Cc1ccc2noc(-c3ccc(Cl)cc3)c2c1	ALDH1A1 block 22µM, Tau fibril ThT inconclusive
COc1cc(CN(C)CC(=O)c2[nH]c(C)c(C(C)=O)c2C)ccc1OC(F)F	ALDH1A1 block 3.5µM
Oc1ccc(CN2CCN(Cc3ccccc3)CC2)c2cccnc12	none
Cc1cccc(C(c2sc3nc(-c4ccco4)nn3c2O)N2CCN(c3ccccc3F)CC2)c1 (stereo not drawn)	none (no result: NPSR antagonist, HPGD inh, ALDH1A1 block)
COC1=CC(=O)C=C(OC)C1=O	Tau fluor cs inconclusive, Tau FP inhib 22µM, Tau fibril ThT 10µM (no result: NPSR antagonist)
CNc1nc(-c2ccc3c(c2)CCN3C(=O)c2ccccc2C)cs1	ALDH1A1 block 13µM, Tau fibril ThT inconclusive (no result: HPGD inh)
O=C1/C(=N\S(=O)(=O)c2cccs2)C([n+]2ccccc2)=C([O-])c2ccccc21	Tau fluor cs inconclusive, Tau FP inhib inconclusive, Tau fibril ThT inconclusive (no result: HPGD inh, ALDH1A1 block)
COc1ccc(-c2cn3nc(N4CCCC(C(=O)Nc5ccc(C)c(C)c5)C4)sc3n2)cc1 (stereo not drawn)	Tau fluor cs inconclusive, Tau fibril ThT inconclusive (no result: NPSR antagonist, HPGD inh, ALDH1A1 block)
